Reference: the supplement of paper PMC10849652
Of roughly 7,900 targets only a part is listed; those with a hit were picked by preference. About 0.6% of all pairs of compound and target were hits.

Legend:
Test in all cases: log2 fold change, soluble protein after heating vs DMSO (PISA); higher = thermal stabilisation; K562 cells, 10 uM, 30 min; active = over 0.2 and 3.5 SD of the protein, either way, in both replicates (recomputed)
[1] = compound: CS(=O)(=O)c1ccc(-c2cnc(N)c(C(=O)Nc3ccccc3)n2)cc1
How it was run: (§1)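 K562 cells at 2×10^6 cells/mL were treated with 10 μM compound for 30 min. Aliquots were heated for 3 min across 48°C-58°C, pooled, and extracted in PBS with 0.5% NP-40 at 4°C; soluble protein was the supernatant after 21,000xg for 90 min. Soluble protein was quantified by TMTpro 16plex LC-MS/MS with channel sums equalised, and reported as log2 fold change in thermal stability against DMSO controls, with values from duplicates.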

crizotinib = compound: C[C@@H](Oc1cc(-c2cnn(C3CCNCC3)c2)cnc1N)c1c(Cl)ccc(F)c1Cl [crizotinib]
How it was run: as §1

[2] = compound: C[C@@H]1COCCN1C2=NC(=NC(=C2)C3(CC3)S(=O)(=O)C)C4=C5C=CNC5=CC=C4
How it was run: as §1

[3] = compound: C[C@H](C1=CC=C(C=C1)C(=O)NC2=C3C=CNC3=NC=C2)N
How it was run: as §1

duvelisib = compound: C[C@H](Nc1ncnc2nc[nH]c12)c1cc2cccc(Cl)c2c(=O)n1-c1ccccc1 [duvelisib]
How it was run: as §1

gandotinib = compound: Cc1cc(Nc2cc(CN3CCOCC3)c3nc(C)c(Cc4ccc(Cl)cc4F)n3n2)n[nH]1 [gandotinib]
How it was run: as §1

tozasertib = compound: Cc1cc(Nc2cc(N3CCN(C)CC3)nc(Sc3ccc(NC(=O)C4CC4)cc3)n2)n[nH]1 [tozasertib]
How it was run: as §1

[4] = compound: Cc1cc(SCc2sc(-c3ccc(C(F)(F)F)cc3)nc2C)ccc1OCC(=O)O
How it was run: as §1

doramapimod = compound: Cc1ccc(-n2nc(C(C)(C)C)cc2NC(=O)Nc2ccc(OCCN3CCOCC3)c3ccccc23)cc1 [doramapimod]
How it was run: as §1

ispinesib = compound: Cc1ccc(C(=O)N(CCCN)[C@@H](c2nc3cc(Cl)ccc3c(=O)n2Cc2ccccc2)C(C)C)cc1 [ispinesib]
How it was run: as §1

bafetinib = compound: Cc1ccc(NC(=O)c2ccc(CN3CC[C@H](N(C)C)C3)c(C(F)(F)F)c2)cc1Nc1nccc(-c2cncnc2)n1 [bafetinib]
How it was run: as §1

[5] = compound: Cc1cccc(CC(=O)N2CCc3c2ccc(-c2cn(C)c4ncnc(N)c24)c3F)n1
How it was run: as §1

nilotinib = compound: Cc1cn(-c2cc(NC(=O)c3ccc(C)c(Nc4nccc(-c5cccnc5)n4)c3)cc(C(F)(F)F)c2)cn1 [nilotinib]
How it was run: as §1

[6] = compound: Cc1nc(Nc2n[nH]c3c2CN(C(=O)N[C@H](CN(C)C)c2ccccc2)C3(C)C)c2sccc2n1
How it was run: as §1

dasatinib = compound: Cc1nc(Nc2ncc(C(=O)Nc3c(C)cccc3Cl)s2)cc(N2CCN(CCO)CC2)n1 [dasatinib]
How it was run: as §1

[7] = compound: Cc1ncc(-c2ccnc(Nc3ccc(S(C)(=O)=O)cc3)n2)n1C(C)C
How it was run: as §1

[8] = compound: Cn1cc(-c2ccc3c(c2)CCN3C(=O)Cc2cccc(C(F)(F)F)c2)c2c(N)ncnc21
How it was run: as §1

[9] = compound: Cn1cc(-c2ccc3nnc(C(F)(F)c4ccc5ncccc5c4)n3n2)cn1
How it was run: as §1

tipifarnib = compound: Cn1cncc1[C@@](N)(c1ccc(Cl)cc1)c1ccc2c(c1)c(-c1cccc(Cl)c1)cc(=O)n2C [tipifarnib]
How it was run: as §1

mubritinib = compound: FC(F)(F)c1ccc(/C=C/c2nc(COc3ccc(CCCCn4ccnn4)cc3)co2)cc1 [mubritinib]
How it was run: as §1

Measured: log2 fold change

SEPTIN5 (UniProt Q99719)
inactive: [1] 0.004 | crizotinib 0.017 | [2] 0.036 | [3] -0.036 | duvelisib 0.002 | gandotinib -0.023 | tozasertib -0.008 | [4] -0.017 | doramapimod -0.017 | ispinesib 0.027 | bafetinib -0.017 | [5] 0.021 | nilotinib -0.011 | [6] 0.002 | dasatinib -0.048 | [7] -0.006 | [8] 0.051 | [9] 0.025 | tipifarnib -0.024 | mubritinib 0.007

RDH11 (UniProt Q8TC12)
inactive: [1] 0.164 | crizotinib -0.303 | [2] 0.082 | [3] 0.116 | duvelisib 0.11 | gandotinib 0.115 | tozasertib -0.029 | doramapimod 0.098 | ispinesib -0.365 | bafetinib -0.119 | [5] -0.048 | nilotinib 0.099 | [6] -0.112 | dasatinib -0.079 | [7] -0.03 | [8] 0.015 | [9] -0.022 | tipifarnib 0.059 | mubritinib -0.033
active: [4] 0.425

RAB5C isoform 2 (UniProt P51148)
Sequence of UniProt P51148 (P51148 whole entry, looked up): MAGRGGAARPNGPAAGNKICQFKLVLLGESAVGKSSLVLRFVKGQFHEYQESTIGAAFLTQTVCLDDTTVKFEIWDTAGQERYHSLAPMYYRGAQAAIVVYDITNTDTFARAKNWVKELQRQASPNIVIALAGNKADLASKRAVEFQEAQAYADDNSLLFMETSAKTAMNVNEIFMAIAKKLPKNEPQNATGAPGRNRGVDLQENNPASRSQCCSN
inactive: [1] -0.015 | crizotinib 0.099 | [2] 0.015 | [3] -0.092 | duvelisib 0.011 | gandotinib -0.021 | tozasertib -0.029 | [4] 0.014 | doramapimod 0.013 | ispinesib 0.054 | bafetinib -0.005 | [5] -0.021 | nilotinib 0.019 | [6] -0.019 | dasatinib 0.014 | [7] -0.003 | [8] 0.043 | [9] -0.027 | tipifarnib 0.006 | mubritinib 0.031

RNASET2 (UniProt O00584)
Sequence of UniProt O00584 (O00584 whole entry, looked up): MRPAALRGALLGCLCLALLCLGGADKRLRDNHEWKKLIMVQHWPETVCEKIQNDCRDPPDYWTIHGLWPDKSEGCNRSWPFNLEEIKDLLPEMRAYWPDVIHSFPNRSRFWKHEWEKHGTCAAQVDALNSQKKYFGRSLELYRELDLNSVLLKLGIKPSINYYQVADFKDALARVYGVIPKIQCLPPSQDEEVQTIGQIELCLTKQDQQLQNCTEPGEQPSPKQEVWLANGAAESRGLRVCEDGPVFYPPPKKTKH
inactive: [1] 0.033 | [2] 0.027 | [3] 0.08 | duvelisib 0.045 | gandotinib 0.01 | tozasertib -0.011 | [4] -0.037 | doramapimod -0.013 | ispinesib -0.149 | [5] -0.006 | nilotinib 0.016 | [6] -0.002 | dasatinib -0.031 | [7] -0.034 | [8] -0.065 | [9] 0.027 | tipifarnib 0.067 | mubritinib 0.021
active: crizotinib -0.35 | bafetinib -0.261

SAFB2 (UniProt Q14151)
Sequence of UniProt Q14151 (Q14151 whole entry, looked up): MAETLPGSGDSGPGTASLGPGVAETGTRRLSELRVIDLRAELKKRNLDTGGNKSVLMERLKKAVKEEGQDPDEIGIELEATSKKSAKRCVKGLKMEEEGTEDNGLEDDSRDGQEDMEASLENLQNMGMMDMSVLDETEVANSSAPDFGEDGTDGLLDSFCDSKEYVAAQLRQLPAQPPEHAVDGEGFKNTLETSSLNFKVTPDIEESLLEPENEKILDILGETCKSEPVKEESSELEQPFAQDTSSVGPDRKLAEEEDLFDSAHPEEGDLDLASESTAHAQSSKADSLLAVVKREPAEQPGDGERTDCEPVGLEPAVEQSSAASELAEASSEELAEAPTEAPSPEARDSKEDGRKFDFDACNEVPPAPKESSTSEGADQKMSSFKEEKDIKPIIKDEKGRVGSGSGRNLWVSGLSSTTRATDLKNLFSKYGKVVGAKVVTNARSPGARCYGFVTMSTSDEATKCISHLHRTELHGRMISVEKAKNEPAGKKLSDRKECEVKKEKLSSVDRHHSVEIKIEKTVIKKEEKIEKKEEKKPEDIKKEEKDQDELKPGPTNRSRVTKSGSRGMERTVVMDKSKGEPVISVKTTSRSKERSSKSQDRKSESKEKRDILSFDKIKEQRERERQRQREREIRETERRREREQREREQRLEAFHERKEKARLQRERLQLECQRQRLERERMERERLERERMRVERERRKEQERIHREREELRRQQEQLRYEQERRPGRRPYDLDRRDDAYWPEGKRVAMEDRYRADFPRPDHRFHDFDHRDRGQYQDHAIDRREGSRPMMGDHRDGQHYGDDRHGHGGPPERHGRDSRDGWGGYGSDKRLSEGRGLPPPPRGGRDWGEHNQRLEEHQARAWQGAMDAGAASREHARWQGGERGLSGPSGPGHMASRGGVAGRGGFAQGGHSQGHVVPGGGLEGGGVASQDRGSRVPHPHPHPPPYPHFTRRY
inactive: [1] -0.079 | crizotinib -0.016 | [2] -0.316 | [3] 0.164 | duvelisib -0.155 | gandotinib 0.184 | tozasertib -0.027 | [4] 0.006 | doramapimod 0.089 | ispinesib -0.043 | bafetinib 0.17 | [5] -0.018 | nilotinib -0.016 | [6] 0.117 | dasatinib 0.183 | [7] -0.054 | [8] -0.135 | [9] -0.058 | tipifarnib 0.085 | mubritinib -0.077

RBM39 (UniProt Q14498)
Sequence of UniProt Q14498 (Q14498 whole entry, looked up): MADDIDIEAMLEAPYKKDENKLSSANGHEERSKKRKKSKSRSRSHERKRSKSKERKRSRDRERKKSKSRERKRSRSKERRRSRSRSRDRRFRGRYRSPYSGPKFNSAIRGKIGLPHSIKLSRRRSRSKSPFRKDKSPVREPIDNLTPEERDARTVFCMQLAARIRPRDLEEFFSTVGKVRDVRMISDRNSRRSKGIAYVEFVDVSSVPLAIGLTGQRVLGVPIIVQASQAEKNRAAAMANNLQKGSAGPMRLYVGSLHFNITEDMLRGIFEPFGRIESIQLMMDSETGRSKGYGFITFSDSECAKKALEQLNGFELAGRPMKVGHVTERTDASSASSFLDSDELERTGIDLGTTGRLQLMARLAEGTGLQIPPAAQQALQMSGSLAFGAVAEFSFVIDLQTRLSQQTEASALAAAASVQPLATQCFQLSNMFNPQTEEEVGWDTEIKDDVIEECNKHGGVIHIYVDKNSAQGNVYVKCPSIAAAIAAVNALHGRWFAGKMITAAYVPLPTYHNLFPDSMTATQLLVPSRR
active: [6] -1.03
inactive: [1] -0.043 | crizotinib -0.114 | [2] 0.033 | [3] -0.01 | duvelisib -0.012 | gandotinib -0.052 | tozasertib 0.081 | [4] 0.036 | doramapimod -0.02 | ispinesib -0.032 | bafetinib 0.046 | [5] 0.082 | nilotinib -0.027 | dasatinib -0.1 | [7] 0.055 | [8] -0.041 | [9] -0.012 | tipifarnib -0.03 | mubritinib -0.043

SGPL1 (UniProt O95470)
Sequence of UniProt O95470 (O95470 whole entry, looked up): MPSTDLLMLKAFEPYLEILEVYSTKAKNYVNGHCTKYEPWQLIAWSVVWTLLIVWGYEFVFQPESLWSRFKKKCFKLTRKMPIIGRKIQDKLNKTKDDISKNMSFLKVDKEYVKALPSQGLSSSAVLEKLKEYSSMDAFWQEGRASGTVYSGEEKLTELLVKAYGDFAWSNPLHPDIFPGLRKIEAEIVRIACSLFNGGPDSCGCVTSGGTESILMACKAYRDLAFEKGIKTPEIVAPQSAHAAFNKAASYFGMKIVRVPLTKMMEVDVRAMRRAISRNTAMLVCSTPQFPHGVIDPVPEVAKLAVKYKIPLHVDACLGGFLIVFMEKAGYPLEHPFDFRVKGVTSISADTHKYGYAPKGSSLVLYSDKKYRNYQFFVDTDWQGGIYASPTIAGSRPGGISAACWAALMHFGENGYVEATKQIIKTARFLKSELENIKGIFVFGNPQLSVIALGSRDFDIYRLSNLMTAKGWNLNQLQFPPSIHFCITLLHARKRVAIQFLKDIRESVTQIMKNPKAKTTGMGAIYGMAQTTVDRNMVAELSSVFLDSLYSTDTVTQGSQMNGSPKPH
inactive: [1] 0.095 | crizotinib 0.077 | [2] -0.034 | [3] 0.011 | duvelisib 0.019 | gandotinib 0.259 | tozasertib -0.089 | [4] 0.024 | doramapimod 0.084 | ispinesib 0.077 | bafetinib 0.009 | [5] -0.013 | nilotinib 0.024 | [6] -0.017 | dasatinib 0.016 | [7] -0.029 | [8] -0.005 | [9] -0.071 | tipifarnib 0.151 | mubritinib 0.034

RSPRY1 (UniProt Q96DX4)
Sequence of UniProt Q96DX4 (Q96DX4 whole entry, looked up): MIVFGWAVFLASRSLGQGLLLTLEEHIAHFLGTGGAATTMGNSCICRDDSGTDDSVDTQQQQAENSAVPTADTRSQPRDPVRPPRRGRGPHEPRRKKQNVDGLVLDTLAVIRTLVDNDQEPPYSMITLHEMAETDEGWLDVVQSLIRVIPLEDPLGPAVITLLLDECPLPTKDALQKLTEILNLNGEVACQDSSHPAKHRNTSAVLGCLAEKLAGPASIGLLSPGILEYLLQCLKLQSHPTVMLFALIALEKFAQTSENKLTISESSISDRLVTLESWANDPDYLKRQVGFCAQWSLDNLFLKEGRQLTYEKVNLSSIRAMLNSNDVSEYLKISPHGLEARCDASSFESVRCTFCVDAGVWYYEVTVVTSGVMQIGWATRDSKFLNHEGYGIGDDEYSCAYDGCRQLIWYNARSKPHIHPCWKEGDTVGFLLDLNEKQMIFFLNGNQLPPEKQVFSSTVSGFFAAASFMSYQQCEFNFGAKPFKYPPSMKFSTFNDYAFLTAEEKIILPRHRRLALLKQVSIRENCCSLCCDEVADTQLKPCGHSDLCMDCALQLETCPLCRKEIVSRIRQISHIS
inactive: [1] -0.037 | crizotinib 0.11 | [2] 0.02 | [3] -0.006 | duvelisib 0.142 | gandotinib 0.067 | tozasertib -0.053 | [4] 0.012 | doramapimod 0.083 | ispinesib 0.033 | bafetinib 0.052 | [5] -0.05 | nilotinib 0.012 | [6] -0.037 | dasatinib -0.036 | [7] 0.01 | [8] 0.007 | [9] -0.049 | tipifarnib 0.093 | mubritinib -0.039

RPP14 (UniProt O95059)
inactive: [1] -0.048 | crizotinib -0.046 | [2] 0.019 | [3] -0.076 | duvelisib -0.019 | gandotinib -0.119 | tozasertib 0.052 | [4] -0.054 | doramapimod 0.06 | ispinesib 0.03 | bafetinib 0.045 | [5] 0 | nilotinib -0.014 | [6] 0.019 | dasatinib 0.063 | [7] -0.013 | [8] -0.078 | [9] -0.054 | tipifarnib 0.003 | mubritinib -0.084

RSF1 (UniProt Q96T23)
inactive: [1] 0.056 | crizotinib -0.054 | [2] -0.002 | [3] -0.058 | duvelisib 0.108 | gandotinib -0.104 | tozasertib 0.228 | [4] 0.194 | doramapimod 0.043 | ispinesib 0.087 | bafetinib 0.117 | [5] -0.027 | nilotinib 0.087 | [6] -0.102 | dasatinib -0.082 | [7] -0.096 | [8] 0.046 | [9] 0.079 | tipifarnib -0.222 | mubritinib 0.237

RBM17 (UniProt Q96I25)
Sequence of UniProt Q96I25 (Q96I25 whole entry, looked up): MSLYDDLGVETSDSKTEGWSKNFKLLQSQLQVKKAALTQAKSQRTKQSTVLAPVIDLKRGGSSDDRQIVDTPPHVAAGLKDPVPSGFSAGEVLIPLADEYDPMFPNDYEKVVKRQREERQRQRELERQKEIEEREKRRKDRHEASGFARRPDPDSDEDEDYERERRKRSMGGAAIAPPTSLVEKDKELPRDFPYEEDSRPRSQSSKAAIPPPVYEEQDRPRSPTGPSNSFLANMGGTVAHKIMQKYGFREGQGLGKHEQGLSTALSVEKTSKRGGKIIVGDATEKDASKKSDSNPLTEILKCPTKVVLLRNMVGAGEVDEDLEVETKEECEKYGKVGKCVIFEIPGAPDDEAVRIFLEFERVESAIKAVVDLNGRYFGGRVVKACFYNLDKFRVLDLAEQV
inactive: [1] -0.043 | crizotinib -0.065 | [2] 0.106 | [3] 0.02 | duvelisib 0.031 | gandotinib -0.031 | tozasertib 0.057 | [4] 0.106 | doramapimod -0.028 | ispinesib 0.007 | bafetinib -0.056 | [5] 0.042 | nilotinib -0.095 | [6] -0.249 | dasatinib -0.108 | [7] 0.011 | [8] -0.067 | [9] -0.028 | tipifarnib -0.042 | mubritinib -0.148

RPA1 (UniProt P27694)
Sequence of UniProt P27694 (P27694 whole entry, looked up): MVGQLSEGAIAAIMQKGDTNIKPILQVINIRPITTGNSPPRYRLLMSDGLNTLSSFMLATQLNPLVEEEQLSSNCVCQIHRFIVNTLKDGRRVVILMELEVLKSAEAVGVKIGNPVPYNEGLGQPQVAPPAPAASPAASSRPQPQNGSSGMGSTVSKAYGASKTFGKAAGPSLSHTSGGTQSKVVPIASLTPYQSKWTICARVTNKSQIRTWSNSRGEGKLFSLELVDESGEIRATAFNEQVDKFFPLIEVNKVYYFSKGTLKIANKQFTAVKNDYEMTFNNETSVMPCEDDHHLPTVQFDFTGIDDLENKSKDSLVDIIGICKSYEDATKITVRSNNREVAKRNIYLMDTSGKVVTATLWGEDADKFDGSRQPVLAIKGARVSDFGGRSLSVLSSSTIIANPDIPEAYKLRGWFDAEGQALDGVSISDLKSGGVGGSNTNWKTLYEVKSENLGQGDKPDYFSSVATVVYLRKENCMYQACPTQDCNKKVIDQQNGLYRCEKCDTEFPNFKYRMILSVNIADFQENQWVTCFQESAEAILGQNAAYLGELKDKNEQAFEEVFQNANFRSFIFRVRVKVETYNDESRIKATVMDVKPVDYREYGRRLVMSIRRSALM
inactive: [1] -0.028 | crizotinib -0.019 | [2] -0.199 | [3] 0.036 | duvelisib -0.035 | gandotinib -0.103 | tozasertib 0.015 | [4] 0.022 | doramapimod -0.05 | ispinesib 0.004 | bafetinib 0.029 | [5] 0.019 | nilotinib -0.051 | [6] -0.1 | dasatinib 0.077 | [7] 0.016 | [8] -0.004 | [9] 0.015 | tipifarnib -0.074 | mubritinib 0.026

SELENOH (UniProt Q8IZQ5)
Sequence of UniProt Q8IZQ5 (Q8IZQ5 whole entry, looked up): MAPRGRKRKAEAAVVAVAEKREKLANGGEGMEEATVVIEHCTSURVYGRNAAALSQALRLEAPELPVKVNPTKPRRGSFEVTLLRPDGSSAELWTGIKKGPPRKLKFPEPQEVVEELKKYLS
inactive: [1] -0.19 | crizotinib 0 | [2] -0.014 | [3] -0.022 | duvelisib -0.101 | gandotinib -0.12 | tozasertib -0.008 | [4] -0.051 | doramapimod -0.018 | ispinesib 0.036 | bafetinib 0.042 | [5] 0.21 | nilotinib -0.02 | [6] 0.011 | dasatinib 0.076 | [7] 0.012 | [8] -0.039 | [9] 0.036 | tipifarnib -0.01 | mubritinib -0.009

RHOA (UniProt P61586)
inactive: [1] 0.028 | crizotinib 0.098 | [2] -0.317 | [3] -0.101 | duvelisib -0.066 | gandotinib 0.022 | tozasertib -0.024 | [4] -0.035 | doramapimod -0.082 | ispinesib 0.219 | bafetinib -0.149 | [5] -0.051 | nilotinib 0.154 | [6] 0.001 | dasatinib 0.001 | [7] 0.014 | [8] 0.04 | [9] 0.012 | tipifarnib 0 | mubritinib 0.029

RNF187 (UniProt Q5TA31)
Sequence of UniProt Q5TA31 (Q5TA31 whole entry, looked up): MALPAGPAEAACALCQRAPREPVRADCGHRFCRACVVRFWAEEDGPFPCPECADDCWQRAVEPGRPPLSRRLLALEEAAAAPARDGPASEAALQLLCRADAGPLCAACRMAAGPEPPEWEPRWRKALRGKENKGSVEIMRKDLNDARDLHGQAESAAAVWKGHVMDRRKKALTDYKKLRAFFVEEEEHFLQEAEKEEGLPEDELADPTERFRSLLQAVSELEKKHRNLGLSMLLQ
inactive: [1] -0.097 | crizotinib -0.018 | [2] -0.019 | [3] -0.027 | duvelisib 0.015 | gandotinib -0.111 | tozasertib -0.069 | [4] 0.038 | doramapimod 0.015 | ispinesib 0.191 | bafetinib 0.009 | [5] 0.088 | nilotinib 0.029 | [6] -0.041 | dasatinib 0.022 | [7] -0.001 | [8] -0.105 | [9] 0.006 | tipifarnib -0.07 | mubritinib 0.102

RETREG3 (UniProt Q86VR2)
Sequence of UniProt Q86VR2 (Q86VR2 whole entry, looked up): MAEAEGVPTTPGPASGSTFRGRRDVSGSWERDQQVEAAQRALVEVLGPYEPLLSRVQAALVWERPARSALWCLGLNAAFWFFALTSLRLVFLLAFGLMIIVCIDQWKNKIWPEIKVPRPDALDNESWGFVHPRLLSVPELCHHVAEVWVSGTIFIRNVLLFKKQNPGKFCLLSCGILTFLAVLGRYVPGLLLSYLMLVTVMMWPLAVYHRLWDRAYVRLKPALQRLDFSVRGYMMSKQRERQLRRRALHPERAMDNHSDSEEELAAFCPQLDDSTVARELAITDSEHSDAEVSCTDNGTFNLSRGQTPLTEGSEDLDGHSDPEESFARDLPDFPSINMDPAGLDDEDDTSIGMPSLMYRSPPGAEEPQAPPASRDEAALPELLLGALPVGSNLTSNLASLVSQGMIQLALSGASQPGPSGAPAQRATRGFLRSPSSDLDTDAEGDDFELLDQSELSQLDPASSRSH
inactive: [1] 0.016 | crizotinib -0.076 | [2] 0.081 | [3] 0.024 | duvelisib 0.005 | gandotinib 0.007 | tozasertib 0.006 | [4] 0.033 | doramapimod -0.052 | bafetinib -0.164 | [5] -0.032 | nilotinib 0.015 | [6] 0.003 | dasatinib -0.045 | [7] 0.033 | [8] -0.007 | [9] 0.11 | tipifarnib -0.034 | mubritinib 0
active: ispinesib -0.459
